Records with an inconclusive call do not appear. The source made the active and inactive calls. The call rests on the fitted dose curve; in most records, active means well fitted inhibition curve with a large enough effect; inconclusive means small, poorly fitted or top-dose-only effect; inactive means no such curve, though single readings can be large or run the other way. Square brackets hold non-standard residues; d marks the D form. Peptide text beside a SMILES is read from it. ξ: configuration not given here. ξTyr(βOH) = NC(C(=O)O)C(O)c1ccc(O)cc1

This assay deals with Retinaldehyde dehydrogenase 3 (Homo sapiens) (UniProt P47895). Briefly: qHTS for Inhibitors of the Aldehyde Dehydrogenase Family (ALDH1A3) Primary screen (AID 2061315).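 Further: plate controls were DMSO vehicle for no effect and reference inhibitor for full effect.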 Particulars: ALDH inhibition qHTS; series mostly up to 56 µM; activity change, negative = inhibition: at the top concentration.
As for `CCN(CCN(C)C)C(=O)CNCc1cc(C(N)=O)ccn1`, the “activity change, negative = inhibition” value is 80.9% (inactive).
For the compound `COc1cc(/C=C/C(=O)OC2CC(C)=C(C(=O)O)/C2=C/CO[C@@H]2O[C@H](CO)[C@@H](O)[C@H](O)[C@H]2O)ccc1O` (stereo not given in full), the “activity change, negative = inhibition” value was -25.1% [at 28 µM] (inactive).
As for `CN1CCN(C(c2ccccc2)c2ccccc2)CC1`, the “activity change, negative = inhibition” value is -12.8% (inactive).
The figure for `CC1(C)O[C@H]2CC(=O)OC[C@@]23C1=C(O)C(=O)[C@]1(C)C3CC[C@@]2(C)[C@H](c3ccoc3)OC(=O)[C@H]3O[C@]321` (stereo not given in full) is 8.91% [at 28 µM] (inactive); for `NC(N)=NC(=O)c1cnn(-c2cccc3ncccc23)c1C1CC1` it is -6.03% (inactive).
`O=C(CSc1nc2ccccc2c(=O)n1-c1ccccc1)Nc1ccc2c(c1)CCC2`: the “activity change, negative = inhibition” value was 2.63% (inactive).
With `CC1(C)CC[C@]2(C(=O)O)CC[C@]3(C)C(=CCC4[C@@]5(C)CC[C@H](O)C(C)(C)C5CC[C@]43C)C2C1` (stereo not given in full), the “activity change, negative = inhibition” value was 11.7% [at 28 µM] (inactive).
The figure for `CC1(C)CC[C@]2(C(=O)O[C@@H]3O[C@H](CO)[C@@H](O)[C@H](O)[C@H]3O)CC[C@]3(C)C(=CCC4[C@@]5(C)CC[C@H](O[C@@H]6O[C@H](C(=O)O)[C@@H](O[C@@H]7O[C@H](CO)[C@@H](O)[C@H](O)[C@H]7O)[C@H](O)[C@H]6O)C(C)(C)C5CC[C@]43C)C2C1` (stereo not given in full) is 7.79% [at 16.9 µM] (inactive); for `C[C@@]12C(=O)N(c3ccc(C(=O)Nc4cccc5cccnc45)cc3)C(=O)[C@@H]1[C@@H]1C=C[C@H]2C1` it is 3.53% (inactive); for `COC1=CC(=O)C=C(C)C12Oc1c(Cl)c(OC)cc(OC)c1C2=O` (stereo not given) it is 0.904% (inactive).
With `O=C1CCC=CC1(O)C(=O)OCc1ccccc1O[C@@H]1O[C@H](CO)[C@@H](O)[C@H](O)[C@H]1O` (stereo not given in full), the “activity change, negative = inhibition” value was 321% [at 28 µM] (inactive).
The value for `O=C(O)c1ccnc(-c2cc(C(=O)NCCc3ccccc3)ccn2)c1` was 76.6% (inactive).
The value for `O=C(c1ccccc1)c1c(O)cc(O)cc1O[C@@H]1O[C@H](CO)[C@@H](O)[C@H](O)[C@H]1O` was -22.7% (inactive); that for `C[C@@H]1CN(Cc2ccccc2)C[C@H]1c1nc2c(cnn2C2CCOCC2)c(=O)[nH]1` was -5.67% (inactive); that for `COC(=O)C(C)C1CCC2(C)C(=O)C=CC(C)(O)C2C1O` (stereo not given) was 1.84% (inactive).
The figure for `CC(=O)O[C@H]1C[C@H](OC(C)=O)[C@]2(C)[C@H](CC[C@@]34O[C@@H]3C3=C(C)C(=O)O[C@@H]3C[C@H]42)C1(C)C` is -11.6% [at 28 µM] (inactive).
Turning to `C[C@@H](c1ccccc1)N(C(N)=NC#N)c1cccc2ncccc12`, the “activity change, negative = inhibition” value is -0.544% (inactive).
The value for `CC(=O)OCC(=O)Nc1cc(C#N)cc(NC(=O)COC(C)=O)c1Cl` was -2.7% (inactive); that for `CC(C)C1NC(=O)CNC(=O)C2CCCN2C(=O)C(Cc2c[nH]c3ccccc23)NC(=O)CNC(=O)C(C(O)c2ccc(O)cc2)NC(=O)CNC1=O` (stereo not given) (cyclo(G[ξTyr(βOH)]GWPGV); configuration not given here) was -12.4% [at 16.9 µM] (inactive).
The value for `CC1(CO)CCCC2(C)C1C(OC(=O)c1ccccc1)CC1C(=O)OCC12O` (stereo not given) was 1.25% (inactive).
The figure for `CC1(C)CC[C@]2(C(=O)O)CC[C@]3(C)C(=CCC4[C@@]5(C)CC[C@H](O[C@H]6O[C@H](C(=O)O)[C@@H](O)[C@H](O[C@@H]7O[C@H](CO)[C@H](O)[C@H](O)[C@H]7O)[C@H]6O)C(C)(C)C5CC[C@]43C)[C@@H]2C1` (stereo not given in full) is 5.35% [at 16.9 µM] (inactive); for `CC1=C2C(=O)C=C(CO)C2C2OC(=O)C(CS(=O)(=O)O)C2C(OC(=O)Cc2ccc(O)cc2)C1` (stereo not given) it is 6.59% [at 28 µM] (inactive); for `COC(=O)C1=CO[C@@H](O[C@@H]2O[C@H](CO)[C@@H](O)[C@H](O)[C@H]2O)[C@H]2[C@@H]1[C@H](O)C[C@]2(C)O` it is -0.189% [at 28 µM] (inactive).
Consider `C=C1C(=O)OC[C@H]2C(C(=O)O)=CC3CC(C)(C)C[C@@]132` (stereo not given in full), for which the “activity change, negative = inhibition” value is -0.434% (inactive).
The figure for `COc1c(O[C@@H]2O[C@H](CO)[C@@H](O)[C@H](O)[C@H]2O)c(CCC(=O)O)cc2ccoc12` is -10.3% (inactive); for `CC1CCC2C(C)(C)C(O)CCC2(C)C12Cc1c(O)cc3c(c1O2)CN(C(CCC(N)=O)C(=O)O)C3=O` (stereo not given) it is -13.3% [at 28 µM] (inactive).
Take `COc1ccccc1-c1c[nH]c2ncc(-c3cncc(C(=O)N(C)C)c3)cc12`: the “activity change, negative = inhibition” value is -9.75% (inactive).
The value for `COc1ccc(/C=C/C(=O)O[C@@H]2[C@@H](O[C@@H]3O[C@H](CO)[C@@H](O)[C@H](O)[C@H]3O)[C@@H](O)[C@H](O[C@H]3C4C=CO[C@@H](O[C@@H]5O[C@H](CO)[C@@H](O)[C@H](O)[C@H]5O)C4[C@@]4(CO)O[C@@H]34)O[C@H]2C)cc1` (stereo not given in full) was -7.15% [at 16.9 µM] (inactive); that for `COc1ccnc2[nH]cc(C(=O)C(=O)N3CCN(C(=O)c4ccccc4)CC3C)c12` (stereo not given) was 12.6% (inactive).
`CC(=O)c1c(C)cc(O[C@@H]2O[C@H](CO)[C@@H](O)[C@H](O)[C@H]2O)cc1O`: the “activity change, negative = inhibition” value was -14% (inactive).

Values taken from PubChem BioAssay (NCATS).
